# S2 tox = viability counter-screen for ATXN expression inhibitors; S2 cells (HEK-293 line with an ATXN2-luciferase reporter) viability, CellTiter-Fluor protease fluorescence, 24 h; Potency, µM (series often up to 56.7 µM), actives largely listed as cytotoxic; 400,000 compounds, 0.49% hits; AID 651635; also: potency is read from the fitted curve at half-maximal effect; nearly all actives have a fitted effect of over 40% in size
# TGFb SMAD3 inh = blocks TGF-b signaling | HepG2 CAGA-GFP TGF-b/SMAD3 reporter, GFP fluorescence, 18 h; TGF-beta stimulated, 500 pg/mL final | Potency, µM (titrated, usually from 46.1 µM), inactives show at the highest dose activity, negative = inhibition, hits mostly inhibitors | 410,000 compounds, 1.2% hits | AID 588855; also: potency is read from the fitted curve at half-maximal effect; % is scaled to controls: 0 for no effect and ±100 for the full control effect; nearly all actives have a fitted effect of over 65% in size
#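 First, reporter cells (HEPG2 CAGA-GFP) rested 2 h at 37 degrees C. Next, compounds were pinned in and TGF-beta added to 500 pg/mL final. After 18 h, GFP was imaged per cell and summed per well.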
# Six1-Eya2 blk = inhibitors of human Six1/Eya2 interaction; Q15475+O00167; AlphaScreen GST-Six1/His-Eya2 binding, biochemical; active compounds read low; activity change, % (no concentration beside the values); 360,000 compounds, 0.56% hits; AID 651725; in the data active = activity change below about -65%; inconclusive = mostly about -30% to -63%; also: % is scaled to controls: 0 for no effect and ±100 for the full control effect
# Target sequence (O00167 whole entry, looked up): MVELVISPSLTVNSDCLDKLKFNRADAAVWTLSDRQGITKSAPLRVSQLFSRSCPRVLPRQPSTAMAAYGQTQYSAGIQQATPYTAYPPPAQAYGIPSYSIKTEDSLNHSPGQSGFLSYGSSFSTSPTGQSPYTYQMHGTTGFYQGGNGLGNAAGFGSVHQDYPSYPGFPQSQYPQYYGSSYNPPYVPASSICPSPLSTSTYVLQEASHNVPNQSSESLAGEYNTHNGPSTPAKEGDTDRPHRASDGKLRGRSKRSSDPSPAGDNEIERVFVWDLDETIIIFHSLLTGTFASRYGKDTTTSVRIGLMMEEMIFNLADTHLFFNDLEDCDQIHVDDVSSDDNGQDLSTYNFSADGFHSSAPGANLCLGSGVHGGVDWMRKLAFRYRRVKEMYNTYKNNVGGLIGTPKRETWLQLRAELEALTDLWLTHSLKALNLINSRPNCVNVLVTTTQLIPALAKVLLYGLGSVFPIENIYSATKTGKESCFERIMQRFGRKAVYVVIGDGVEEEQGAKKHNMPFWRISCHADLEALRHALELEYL
# Target sequence (Q15475 whole entry, looked up): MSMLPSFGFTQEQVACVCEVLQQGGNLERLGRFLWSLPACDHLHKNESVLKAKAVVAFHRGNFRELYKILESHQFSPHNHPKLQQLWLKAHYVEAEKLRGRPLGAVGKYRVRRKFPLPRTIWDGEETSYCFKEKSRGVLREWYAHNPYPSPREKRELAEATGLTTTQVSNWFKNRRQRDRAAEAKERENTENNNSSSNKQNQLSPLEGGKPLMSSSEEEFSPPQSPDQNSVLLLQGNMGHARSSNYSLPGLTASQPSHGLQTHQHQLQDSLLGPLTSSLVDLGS
#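 Homogeneous AlphaScreen proximity assay pairing GST-Six1 with His-tagged Eya2 (added as 5X mix: 250 nM and 500 nM) in 50 mM Tris pH 8.0, 300 mM NaCl, 1 mM TCEP. Glutathione donor and nickel acceptor beads; 1 h, 37 °C, dark.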
# HepG2 tox = counter-screen for TGF-b inhibitors: cytotoxicity in HepG2 cells | Potency, µM (series often up to 46.1 µM), for inactives: at the top dose activity change, negative = cytotoxicity, usual class: cytotoxic | HepG2 CAGA-GFP viability, ATP luminescence, 18 h | AID 588856 | 410,000 compounds, 0.76% hits; also: potency is read from the fitted curve at half-maximal effect
#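 HepG2 CAGA-GFP cells (1000/well, DMEM with 1% FBS) received compound, then TGF-beta at 500 pg/mL final, and were incubated 18 hours at 37 degrees C. Viability was read by CellTiter-Glo luminescence. Media-only wells were set as complete cell-killing and DMSO as no toxicity.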
# CtBP-E1A blk = CtBP/E1A binding inhibition; AlphaScreen GST-E1A/His-CtBP binding, 1536-well; active compounds read low; activity change, % (no concentration beside the values); 340,000 compounds, 0.49% hits; in the data active = activity change below about -65%; inconclusive = mostly about -30% to -63%; also: % is scaled to controls: 0 for no effect and ±100 for the full control effect
#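 AlphaScreen with 125 nM GST-E1A and 125 nM His-CtBP (5X stocks) in Tris pH 8.0, 300 mM NaCl, BSA, Tween 20, TCEP. Compounds preincubated 2 h at 37 deg C, then glutathione donor/nickel acceptor beads added for 1 h at 37 deg C in dark.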
# ATXN2 expr inh = ATXN2 expression inhibition. 360,000 compounds, 0.72% hits. Potency, µM (doses to about 57 µM), inactives show at the top dose activity change, negative = inhibition, most hits filed as inhibitors. HEK-293 ATXN2-luciferase reporter, luminescence, 24 h; also: potency is read from the fitted curve at half-maximal effect; % is scaled to controls: 0 for no effect and ±100 for the full control effect; nearly all actives have a fitted effect of over 55% in size
#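 ATXN2-luciferase reporter cells (luciferase flanked by upstream and downstream ATXN2 gene portions) were treated 24 h at 37 °C with compounds at up to 57 uM. SteadyGlo luminescence gave expression; GF-AFC fluorescence gave viability.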
# The depositor's hits bear a star; i = inactive; ? = inconclusive; . = not tested or not shown; ! = not confirmed by another sample. In the library only some 2.8% were active in any assay of this set; here they are far more common. Unless noted, calls follow the shape of the dose curve; as a rule, active = well fitted curve in the direction sought with a large enough effect; inconclusive = small, poorly fitted or top-dose-only effect, or another doubt; inactive = no such curve, though single readings can be large; an effect the other way counts as inactive or inconclusive.
SMILES,S2 tox,TGFb SMAD3 inh,Six1-Eya2 blk,HepG2 tox,CtBP-E1A blk,ATXN2 expr inh
Cc1ccc2nc(-c3ccc(SCC(=O)Nc4nc(C)cs4)nc3)[nH]c2c1,i,0.3%,5.4,1.1%,6.9,1.7%
Cn1c(=O)c2cc(S(=O)(=O)NCCC(=O)NCc3ccccc3Cl)ccc2n(C)c1=O,i,-6.6%,-68.8*,-0.3%,-80.9*,3.9%
Cc1ncc2c(c1CNC(=O)c1ccc3c(c1)OCO3)CCN(C(=O)c1ccoc1)C2,i,.,.,.,.,.
CCN1CCN(c2ccc(S(=O)(=O)N3CCOCC3)cc2NC(=O)C2CCC(C(C)(C)C)CC2)CC1 (stereo not drawn),i,?,-9.1,20µM*,.,.
O=C(Nc1ccn(CCCN2CCN(Cc3cccc4ccccc34)CC2)c(=O)n1)OCc1ccccc1,.,?,-12.8,-71.2%,-15.0,28.2µM*
Cc1cc(Br)cn2c(Cc3ccsc3)c(-c3ccco3)nc12,?,6.31µM*,?,15.8µM*,0.4,?
CCc1c(C)nc2nncn2c1Nc1cccc(C)c1,.,.,.,-0.7%,.,.
O=C(OCc1cn([C@@H]2CN(CC3CCCCC3)[C@@H](c3ccccc3)C[C@H]2O)nn1)c1ccccc1,25.1µM*,3.0%,1.2,-6.2%,-3.5,?
COc1ccc(-c2cccc3c2OC(CNC(=O)c2ccccc2-n2cccn2)C3)nn1 (stereo not drawn),i,.,.,.,.,.
CCN1CCN(CC(=O)N2N=C(c3cccs3)CC2c2ccc(OC)c(OC)c2)C(=O)C1=O (stereo not drawn),i,-15.0%,-12.1,0.5%,-18.4,-12.4%
O=C(C[C@H]1C[C@H](C(=O)N2CCOCC2)[C@@]2(CCC3CCCC3)c3[nH]c4ccc(Cl)cc4c3CCN2C1=O)NCC12CC3CC(CC(C3)C1)C2,i,-6.4%,4.8,-0.7%,-10.7,-3.7%
O=C(Nc1ccc(NC(=O)c2ccc([N+](=O)[O-])o2)cc1Cl)c1ccco1,i,8.5%,2.1,-27.1%,3.4,0.8%
CC(C)CCN(Cc1ccco1)C(=O)c1cc2c(s1)-c1ccccc1OC2,i,?,.,-33.0%,.,-27.2%
N=c1n(CCN2CCCCC2)c2ccccc2n1CC(O)COc1ccc(Cl)cc1Cl (stereo not drawn),.,7.08µM*,.,10µM*,.,.
c1ccc(-c2ccc(-c3nc(-c4ccccn4)no3)cc2)cc1,i,-6.2%,5.5,7.08µM*,4.1,?
CC(C)(C)CC(C)(C)N=C1Nc2ccc([N+](=O)[O-])cc2N[C@]12C[C@H]1CCCC(=O)N3CC[C@@H](C2)[C@@H]13,.,?,.,-26.6%,.,.
Cc1cccc(NC(=S)NC2CCSc3ccccc32)c1 (stereo not drawn),i,?,-19.5,-24.7%,-16.6,2.6%
C#Cc1cccc(C(=O)NCc2nc(-c3ccccc3NC(C)=O)oc2C)c1,i,.,.,.,.,.
COc1cc(NC(=O)Cn2ncc(Cl)c(Cl)c2=O)c(C)cc1[N+](=O)[O-],16.8µM*,?,2.3,-25.7%,6.8,26.7µM*
NC(Cc1ccc(C(F)(F)F)cc1)c1csc(NC(=O)Nc2ccccc2Oc2ccccc2)n1 (stereo not drawn),.,11.2µM*,1.6,10µM*,2.4,-13.9%
O=C1CSC(=S)N1N=C1CCCCCC1,i,-3.7%,-80.0*,-5.5%,-10.3,1.7%
O=C(c1cccnc1)C1CCCN(Cc2ccc3c(c2)CN(C(=O)c2cn4ccccc4n2)CCO3)C1 (stereo not drawn),i,.,.,.,.,.
NS(=O)(=O)c1ccc(N/N=C/c2cn(-c3ccccc3)nc2-c2ccccc2)c([N+](=O)[O-])c1,11.2µM*,5.62µM*,-0.4,6.31µM*,.,.
CC(NNC(=S)N1CCCCCC1)c1ccc2ccccc2n1 (stereo not drawn),.,?,1.5,-14.5%,-3.0,8.91µM*
Cc1c(OCc2ccc(C(=O)O)cc2)ccc2c(-c3ccccc3)cc(=O)oc12,?,?,-73.6*,-32.6%,1.1,.
SMILES,S2 tox,TGFb SMAD3 inh,Six1-Eya2 blk,HepG2 tox,CtBP-E1A blk,ATXN2 expr inh
O=C1OC(Nc2nc(-c3ccc(F)cc3)cs2)c2ccccc21 (stereo not drawn),?,11.2µM*,-1.7,-39.6%,-2.5,-37.6%
Cc1nn(C)cc1C(=O)Nc1cc(Oc2ccc(Cl)cc2)cc([N+](=O)[O-])c1,i,9.7%,1.4,-3.3%,2.4,0.0%
O=C1NC(=O)[C@@H](c2cn3c4c(cccc24)CCC3)[C@H]1c1c[nH]c2ccccc12,.,.,.,.,.,-21.1%
Cc1cc(C(Br)(Br)Br)nc2ccccc12,.,?,.,11.2µM*,.,.
Cc1cc2c(c(-c3cnccn3)c1)OC(CNC(=O)c1cc(C(C)C)[nH]n1)C2 (stereo not drawn),i,.,.,.,.,.
O=c1c2ccccc2nc(/C=C/c2cccnc2)n1CCc1ccccc1,?,-6.1%,-14.0,-56.9%,1.9,-14.9%
O=C(CNC(=O)C1COc2ccccc2O1)N/N=C/c1ccc(O)cc1O (stereo not drawn),i,?,-87.9*,-22.6%,-88.4*,12.6µM*
C=CCSc1n[nH]c(-c2ccc(OCCC)cc2)n1,i,0.4%,-2.5,-27.3%,3.0,46.7%
CC(=O)c1sc(NC(=O)CCCc2nc3ccccc3c(=O)[nH]2)nc1-c1ccccc1,i,20µM*,-1.0,11.2µM*,.,.
CC1(C(=O)NC2CCCCC2)Cc2ccccc2C(=O)N1Cc1ccc(Cl)cc1 (stereo not drawn),.,.,.,-0.7%,.,.
Cc1cc(Nc2ccc(F)cc2)n2c(nc3ccccc32)c1C#N,.,-9.6%,.,-1.0%,.,0.6%
CCOC(=O)C(C)(C)Sc1ncnc2nc[nH]c12,i,?,3.0,-3.2%,-2.1,9.5%
COc1cc2c(Nc3ccc(NC(=O)c4ccccc4)cc3)ncnc2cc1OCCCN1CCOCC1,.,28.3%,.,-20.6%,.,?
C/C(=N\Nc1nc2ccccc2s1)c1ccc2c(c1)OCO2,i,?,0.1,-23.0%,.,.
O=C1C2=C(Nc3ccccc3SC2c2ccc(C(F)(F)F)cc2)c2ccccc21 (stereo not drawn),.,11.2µM*,.,-53.3%,.,?
COc1cc(=O)n2c(c1C(=O)NCc1ccco1)CCN(Cc1ccc3nsnc3c1)CC2,i,.,.,.,.,.
O=C(NCc1nc2ccccc2[nH]1)C1=C[C@@H](c2ccc(Br)cc2)C[C@@H](OCc2ccc(CO)cc2)O1,?,12.6µM*,1.7,-57.2%,-9.5,0.0%
CN(CC1CCCN(CCc2cccc(C(F)(F)F)c2)C1)C(=O)c1cc2ccccc2o1 (stereo not drawn),?,12.6µM*,-16.1,-82.3%,.,.
CC(=NNc1nc2ccccc2s1)c1ccncn1,.,?,?,-24.8%,-78.1*,?
CC(C)(C(=O)NCC(F)(F)C(F)(F)F)C(=O)N[C@@H]1C(=O)Nc2ccccc2-c2ccccc21,.,.,.,.,.,-12.3%
CCCCCCCC[n+]1cccc2c3ccccc3ccc21,?,1.41µM*,0.2,-9.7%,.,.

# Source: PubChem BioAssay (National Center for Advancing Translational Sciences (NCATS))
